Source: PubChem
Not all results are given here.
aSyn UTR act – Activators working through SNCA 5'UTR binding (MLPCN). activity score, % (tested at 7.5 µM), hits read low. hit rate 7.1% among 300,000. alpha-synuclein 5'UTR reporter, activators screen; in the data active means activity score below about -60%
The depositor's hits bear a star.

SMILES	aSyn UTR act
Cn1ncc(Cl)c1C(=O)Nc1ccc(Cl)cn1	-114*
COc1ccc(/C=N/Nc2nc3ccccc3[nH]2)cc1OC	-228*
NC(=O)COc1ccc(-c2noc(COc3ccccc3[N+](=O)[O-])n2)cc1	-84*
O=C(Nc1ccc(Cl)cc1)ON=C1CCCC1	-75*
O=c1cc(-c2ccccc2)nc2cc(-c3ccc(Br)cc3)[nH]n12	-94*
C=CCSc1n[nH]c(-c2ccc(OCCC)cc2)n1	-164*
Nc1c(C(=O)N2CCCCC2)sc2nc3c(cc12)CCCC3	-151*
COc1ccccc1C1=NOC(C)(c2sc(-c3ccc(Cl)cc3)nc2C)C1 (stereo unspecified)	-70*
CN(C)CC(C(=O)c1ccccc1)c1ccccc1 (stereo unspecified)	-171*
COC(=O)C1=C(Nc2ccccc2NC(=O)c2ccccc2C(=O)O)CSC1	-167*
Cc1ccc(NC(=O)CNCc2ccccc2Cl)cc1S(=O)(=O)N(C)C	-72*
CCOC(=O)N1CCN(S(=O)(=O)c2ccc(C(=O)NNc3nc4ccc(Cl)cc4s3)cc2)CC1	67
Cc1ccc2cccc(OCCCOc3ccccc3F)c2n1	-74*
Cc1ccc(/C=C/C(=O)NCc2cccs2)cc1	-68*
COc1ccc(OC)c(C(=O)Nc2ccc3[nH]ccc3c2)c1	-112*
COc1ccc(Nc2nccc3c2ncn3C)cc1	21
COc1ccc(Cc2[nH]n3c(=O)cc(C(C)C)nc3c2-c2ccccc2)cc1	72
CCCCC(=O)N/C(N)=N/c1nc2ccccc2o1	-206*
COc1ccc(N=Cc2c(O)c3ccccc3n2C(C)=O)cc1	-132*
CCOc1ccc2oc(C(=O)NCC3CCCO3)c(C)c2c1 (stereo unspecified)	-100*
Fc1ccccc1-c1nc(-c2ccc(Br)o2)no1	-74*
O=C(N/N=C/C(Cl)=C/c1ccccc1)c1ccccn1	-66*
COc1cc(C)ccc1OCc1cc(C(=O)N2CCCCCCC2)no1	-62*
CC(C)Sc1nc2ccc(Br)cc2[nH]1	-120*
O=C1c2ccccc2C(=O)N1CCN1CCc2ccccc21	-97*
SMILES	aSyn UTR act
Cc1cc(C(=O)COC(=O)c2ccc[nH]c2=O)c(C)n1C1CC1	-99*
CSc1ccccc1NC(=S)NCc1ccc(Cl)cc1	-110*
O=C(Nc1ccn(-c2ccccc2)n1)c1ccccc1Br	-161*
COc1ccc(-c2ccc(-c3nnn(CC(=O)N4CCOCC4)n3)cc2)cc1	-166*
O=C(c1ccccc1Sc1c(Cl)cccc1[N+](=O)[O-])N1CCOCC1	-74*
CC(C)(C)N(Cc1ccccc1)C(=O)CN1C(=O)c2ccccc2C1=O	-97*
Nc1nnc(C(=O)c2ccccc2N)s1	-123*
COc1ccc(OC)c(NC(=O)c2cc3sccc3n2C)c1	-93*
COc1ccccc1N1C(=O)C(Cl)=C(Nc2ccccc2O)C1=O	-127*
CCOc1ccc(NC(=O)Nc2ccc3nccnc3c2)cc1	-96*
Oc1ccc(C=Nc2ccccc2-c2nc3ccccc3[nH]2)c(O)c1	-125*
COc1ccc(/C(N)=N/OC(=O)c2ccc(C)c([N+](=O)[O-])c2)cc1	-165*
CCCCOC(=O)c1ccc(Nc2ncnc3nc[nH]c23)cc1	-118*
COc1ccc2cc(-c3[nH]ncc3CN3CCCCO3)ccc2c1	-106*
O=C(N/N=C/C(Cl)=C/c1ccccc1)c1ccco1	-158*
COc1ccc(C2NN=C(c3ccc(C)cc3)S2)cc1 (stereo unspecified)	-172*
COc1ccc(C(=O)Nc2nc3ccccc3s2)cc1OC	-212*
CC(=O)c1cccc(NC(=O)N2CCc3ccccc3C2)c1	-171*
COc1cc(NC(=S)NC(=O)c2c(OC)cccc2OC)ccc1NC(=O)c1cccs1	-95*
COC(=O)c1ccc(NC(=O)c2ccc(C)cc2)o1	-75*
Cc1ccc(NC(=S)C2=C(O)c3ccccc3N(C)S2(=O)=O)cc1	-100*
O=C(Nc1ccccc1F)c1coc(=O)c(Br)c1	-62*
CCSc1nnc2ccc(-c3ccc(OC)c(OC)c3)nn12	62
c1ccc2nc(-c3nc4ccccc4[nH]3)ccc2c1	74
Cn1c(C(=O)NC2CCCCC2)cc2sccc21	-147*
SMILES	aSyn UTR act
Cc1ccn2cc(CSc3ccccc3N)nc2c1	-97*
C=CCOc1cccc(/C=C/c2nc3ccccc3c(=O)[nH]2)c1	-182*
O=C(Nc1ccc(C#Cc2ccccc2)cc1)C1CC1	-113*
c1ccc2[nH]c(CSc3nccs3)nc2c1	-79*
CCN(CC)c1ccc(/C=C/c2ccc3ccc(OC)cc3[n+]2CC)cc1	-87*
O=C(NC1CC1)c1sc2cc(Cl)ccc2c1Cl	-97*
c1ccc(SCc2nc(-c3ccncc3)no2)cc1	-206*
NC(=O)CSCc1nc2ccccc2s1	-65*
Cc1ccc(C(=O)N(CCN2CCCCC2)CC2CCCN(C3CCCC3)C2)s1 (stereo unspecified)	-77*
Cc1nn(-c2ccc3ccccc3c2)c(=O)c2ccccc12	-183*
COc1ccc(S(=O)(=O)N2Cc3ccccc3CC2C(=O)Nc2nccs2)cc1 (stereo unspecified)	-158*
Cc1ccc(-c2cc3nn(-c4ccccc4)c(N)c3c(=O)o2)cc1	-96*
CC(C)=CC(=O)OCc1cc([N+](=O)[O-])cc2c1OCOC2	-110*
O=C(/C=C/c1ccccc1)CC(=O)c1ccccc1O	-201*
Cc1cc(C(=O)Nc2ccccn2)no1	-104*
COc1ccc(NC(=O)c2[nH]c(C)c(C(C)=O)c2C)cc1Cl	-77*
COc1ccc(C(=O)Nc2cnc3ccccn3c2=O)cc1	-169*
C/C(=C\C(=O)Nc1cc(C)on1)c1ccccc1	-110*
O=C(NCCCc1ccccc1)c1cnc2n(c1=O)CCS2	-125*
N/C(=N\OC(=O)c1cccc(Br)c1)c1ccccc1	-305*
CCc1ccc(Nc2ncc3c(n2)CC(C)CC3=O)cc1 (stereo unspecified)	-135*
O=C(N/N=C/c1ccccn1)NC12CC3CC(CC(C3)C1)C2	-105*
Clc1ccc(-c2nc(-c3ccncc3)no2)c(Cl)c1	-104*
Cc1cc(NC(=O)c2cccs2)ncc1NC(=O)C(C)C	-145*
O=C(NC(=S)Nc1ccc(CN2CCCCC2)cc1)c1cc2ccccc2o1	-68*
SMILES	aSyn UTR act
CCc1cc2c(=O)n(CC(C)C)cnc2s1	-101*
COc1cc(OC)cc(C(=O)Nc2cccc(-c3ccc(N4CCOCC4)nn3)c2)c1	-85*
COC(=O)c1ccc(N)nc1	-79*
Oc1c(CN2CCCCC2)cc(Br)c2cccnc12	112
CCOC(=O)c1sc(Nc2ccccc2Cl)nc1C	-184*
Fc1cccc2sc(N3CCCC3)nc12	-79*
CN(C)CCN(C(=O)c1cccs1)c1nc2cc3c(cc2s1)OCCO3	-106*
Cc1cc(C(=O)COC(=O)C2=COCCO2)c(C)n1-c1ccc2c(c1)OCO2	-134*
CC(=O)Nc1nc(-c2ccc(Cl)cc2)nc(C)c1C(C)=O	-111*
COc1ccc(C(=O)Nc2cc(C(=O)NCCc3ccccc3)ccc2Cl)cc1	-69*
Cc1cc(Br)ccc1-n1[nH]c(C)c(C=Nc2cccc3nsnc23)c1=O	-70*
O=C(Nc1ccc2c(c1)CCC2)c1cnc(Cl)c(Cl)c1	-190*
CCc1ccc2c(c1)C(=O)c1ccccc1C2=O	-199*
COn1c(-c2ccccc2)nc2ccc(Cl)cc21	-138*
COc1cc2c(cc1NC(=O)COC(=O)C1CC(=O)N(Cc3ccco3)C1)oc1ccccc12 (stereo unspecified)	-145*
COc1cc(C)c(Cl)c(C)c1S(=O)(=O)NC1CC(C)(C)NC(C)(C)C1	-160*
O=C(CCCc1ccccc1)Nc1cccnc1	-82*
